Measured values published in the supplement of paper PMC10849652.
The full data set covers some 7,900 targets. This sample favours those with a hit. About 0.6% of all pairs of compound and target were hits. Unmarked numbers belong to inactive results.

What was measured:
Experiment in all cases: log2 fold change, soluble protein after heating vs DMSO (PISA); higher = thermal stabilisation; K562 cells, 10 uM, 30 min; active = over 0.2 and 3.5 SD of the protein, either way, in both replicates (recomputed)
[1] = compound: CC1=C(C=C(C=C1)NC(=O)C2=CC(=CC=C2)C(C)(C)C#N)NC3=CC4=C(C=C3)N=CN(C4=O)C
In short: (§1)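 K562 cells at 2×10^6 cells/mL were treated for 30 min with 10 μM compound, and aliquots were heated for 3 min over 48°C-58°C before pooling. Extraction used PBS with 0.5% NP-40 at 4°C, and soluble protein was the supernatant after 21,000xg for 90 min, measured by TMTpro 16plex LC-MS/MS with channel sums equalised. Thermal stability values, relative to control samples and from duplicates, are log2 fold changes.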

[2] = compound: CC1=C(C=C(C=C1)NC(=O)C2=CC(=CC=C2)N(C)C)NC(=O)C3=CC=C(C=C3)O
In short: as §1

[3] = compound: CC1=CC=C(C=C1)SC2=C3C=C(SC3=CN=C2)C(=O)N
In short: as §1

[4] = compound: CC1=NC(=CC=C1)C2=C(N=C(N2)C(C)(C)C)C3=CC4=NC=CN=C4C=C3
In short: as §1

Nexturastat A = compound: CCCCN(Cc1ccc(C(=O)NO)cc1)C(=O)Nc1ccccc1 [Nexturastat A]
In short: as §1

vemurafenib = compound: CCCS(=O)(=O)Nc1ccc(F)c(C(=O)c2c[nH]c3ncc(-c4ccc(Cl)cc4)cc23)c1F [vemurafenib]
In short: as §1

[5] = compound: CCCS(=O)(=O)Nc1ccc(F)c(C(=O)c2c[nH]c3ncc(Cl)cc23)c1F
In short: as §1

[6] = compound: CCCc1cc(C)[nH]c(=O)c1CNC(=O)c1cc(-c2ccnc(N3CCN(C)CC3)c2)cc2c1cnn2C(C)C
In short: as §1

givinostat = compound: CCN(CC)Cc1ccc2cc(COC(=O)Nc3ccc(C(=O)NO)cc3)ccc2c1 [givinostat]
In short: as §1

barasertib = compound: CCN(CCCOc1ccc2c(Nc3cc(CC(=O)Nc4cccc(F)c4)[nH]n3)ncnc2c1)CCOP(=O)(O)O [barasertib]
In short: as §1

[7] = compound: CC[C@@H]1C(=O)N(C)c2cnc(Nc3ccc(C(=O)NC4CCN(C)CC4)cc3OC)nc2N1C1CCCC1
In short: as §1

volasertib = compound: CC[C@@H]1C(=O)N(C)c2cnc(Nc3ccc(C(=O)N[C@H]4CC[C@H](N5CCN(CC6CC6)CC5)CC4)cc3OC)nc2N1C(C)C [volasertib]
In short: as §1

[8] = compound: CC[C@H](C)N1C=C(C2=C(C=C(C=C21)C3=CN=C(C=C3)N4CCNCC4)C(=O)NCC5=C(C=C(NC5=O)C)C)C
In short: as §1

epoxomicin = compound: CC[C@H](C)[C@@H](C(=O)N[C@@H]([C@@H](C)O)C(=O)N[C@@H](CC(C)C)C(=O)[C@]1(CO1)C)NC(=O)[C@H]([C@@H](C)CC)N(C)C(=O)C [epoxomicin]
In short: as §1

[9] = compound: CCn1c(C(=O)N(C2CC2)C2CC2)cc2c3c(ncn3C)c(Nc3cc(C)n(C)n3)nc21
In short: as §1

[10] = compound: CCn1cc(-c2ccnc3[nH]c(-c4cccc(CN(C)C)c4)cc23)c(-c2ccc(NC(=O)N(C)C)cc2)n1
In short: as §1

[11] = compound: CN(C)CC(=O)Nc1ccc2[nH]c(=O)c3ccccc3c2c1
In short: as §1

rosiglitazone = compound: CN(CCOC1=CC=C(C=C1)C[C@H]2C(=O)NC(=O)S2)C3=CC=CC=N3 (racemic) [rosiglitazone]
In short: as §1

[12] = compound: CN1C2=C(C3=C1C(=O)N(N=C3)CC4=CC(=CC=C4)N)SC(=C2)S(=O)C
In short: as §1

[13] = compound: CN1CCC(CNc2ccc3ncc(-c4cccc(OC(F)(F)F)c4)n3n2)CC1
In short: as §1

Chain of UniProt Q8N8N7 (Q8N8N7 whole entry, looked up): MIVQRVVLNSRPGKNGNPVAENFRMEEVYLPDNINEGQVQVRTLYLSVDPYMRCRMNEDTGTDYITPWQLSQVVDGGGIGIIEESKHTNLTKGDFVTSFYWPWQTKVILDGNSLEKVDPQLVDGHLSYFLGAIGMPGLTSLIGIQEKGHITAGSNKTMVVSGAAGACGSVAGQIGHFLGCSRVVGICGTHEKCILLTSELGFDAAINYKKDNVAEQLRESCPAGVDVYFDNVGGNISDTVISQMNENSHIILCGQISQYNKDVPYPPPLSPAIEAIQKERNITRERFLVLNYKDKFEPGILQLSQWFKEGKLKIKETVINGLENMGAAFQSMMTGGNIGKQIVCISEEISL
Chain of UniProt Q6P4A8 (Q6P4A8 whole entry, looked up): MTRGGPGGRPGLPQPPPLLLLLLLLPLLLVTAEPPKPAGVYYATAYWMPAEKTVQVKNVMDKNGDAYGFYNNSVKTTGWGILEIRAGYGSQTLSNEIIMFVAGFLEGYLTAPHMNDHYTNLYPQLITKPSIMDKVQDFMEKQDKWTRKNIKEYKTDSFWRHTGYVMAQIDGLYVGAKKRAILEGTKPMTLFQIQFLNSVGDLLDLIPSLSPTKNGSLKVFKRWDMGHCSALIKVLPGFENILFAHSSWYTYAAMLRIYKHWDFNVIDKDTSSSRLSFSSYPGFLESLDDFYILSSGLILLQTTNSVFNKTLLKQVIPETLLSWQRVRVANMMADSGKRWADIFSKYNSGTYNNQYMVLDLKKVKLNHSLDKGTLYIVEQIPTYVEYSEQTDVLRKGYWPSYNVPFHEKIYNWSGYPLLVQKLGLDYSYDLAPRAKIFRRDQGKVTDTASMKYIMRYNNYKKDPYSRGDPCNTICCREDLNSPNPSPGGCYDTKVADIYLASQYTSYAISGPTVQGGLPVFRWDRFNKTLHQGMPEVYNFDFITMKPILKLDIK
Chain of UniProt Q15365 (Q15365 whole entry, looked up): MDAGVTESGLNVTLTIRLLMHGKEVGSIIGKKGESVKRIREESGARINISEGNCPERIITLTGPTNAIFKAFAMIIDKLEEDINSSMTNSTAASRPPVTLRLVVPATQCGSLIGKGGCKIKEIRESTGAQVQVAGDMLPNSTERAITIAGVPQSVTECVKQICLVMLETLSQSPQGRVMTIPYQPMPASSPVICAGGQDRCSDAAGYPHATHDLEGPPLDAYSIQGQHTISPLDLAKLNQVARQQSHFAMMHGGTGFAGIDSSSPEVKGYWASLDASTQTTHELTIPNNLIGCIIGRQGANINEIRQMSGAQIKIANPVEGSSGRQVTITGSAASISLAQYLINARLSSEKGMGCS
Chain of UniProt P62195 (P62195 whole entry, looked up): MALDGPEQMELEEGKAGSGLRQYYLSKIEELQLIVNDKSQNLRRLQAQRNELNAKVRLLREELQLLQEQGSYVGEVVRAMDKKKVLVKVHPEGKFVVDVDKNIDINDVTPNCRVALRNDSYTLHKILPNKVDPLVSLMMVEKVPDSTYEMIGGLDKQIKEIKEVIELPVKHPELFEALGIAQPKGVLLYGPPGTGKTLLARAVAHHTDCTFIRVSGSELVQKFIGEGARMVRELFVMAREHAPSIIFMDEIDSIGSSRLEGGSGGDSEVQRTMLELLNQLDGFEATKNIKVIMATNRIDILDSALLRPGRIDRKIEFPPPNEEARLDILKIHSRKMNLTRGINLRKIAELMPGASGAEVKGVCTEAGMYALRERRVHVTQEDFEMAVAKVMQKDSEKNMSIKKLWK
Chain of UniProt Q8NBL1 (Q8NBL1 whole entry, looked up): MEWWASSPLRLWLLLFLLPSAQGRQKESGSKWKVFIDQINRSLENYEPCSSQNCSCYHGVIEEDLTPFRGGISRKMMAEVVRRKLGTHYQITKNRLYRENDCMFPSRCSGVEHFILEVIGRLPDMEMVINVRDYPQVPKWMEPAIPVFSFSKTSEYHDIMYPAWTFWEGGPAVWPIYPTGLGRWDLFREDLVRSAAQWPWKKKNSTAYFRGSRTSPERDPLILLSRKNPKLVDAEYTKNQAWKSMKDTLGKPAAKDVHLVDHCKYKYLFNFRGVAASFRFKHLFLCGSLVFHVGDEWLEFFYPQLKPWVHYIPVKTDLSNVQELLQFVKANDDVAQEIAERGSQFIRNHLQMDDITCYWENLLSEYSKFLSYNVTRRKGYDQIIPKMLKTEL
Chain of UniProt O15067 (O15067 whole entry, looked up): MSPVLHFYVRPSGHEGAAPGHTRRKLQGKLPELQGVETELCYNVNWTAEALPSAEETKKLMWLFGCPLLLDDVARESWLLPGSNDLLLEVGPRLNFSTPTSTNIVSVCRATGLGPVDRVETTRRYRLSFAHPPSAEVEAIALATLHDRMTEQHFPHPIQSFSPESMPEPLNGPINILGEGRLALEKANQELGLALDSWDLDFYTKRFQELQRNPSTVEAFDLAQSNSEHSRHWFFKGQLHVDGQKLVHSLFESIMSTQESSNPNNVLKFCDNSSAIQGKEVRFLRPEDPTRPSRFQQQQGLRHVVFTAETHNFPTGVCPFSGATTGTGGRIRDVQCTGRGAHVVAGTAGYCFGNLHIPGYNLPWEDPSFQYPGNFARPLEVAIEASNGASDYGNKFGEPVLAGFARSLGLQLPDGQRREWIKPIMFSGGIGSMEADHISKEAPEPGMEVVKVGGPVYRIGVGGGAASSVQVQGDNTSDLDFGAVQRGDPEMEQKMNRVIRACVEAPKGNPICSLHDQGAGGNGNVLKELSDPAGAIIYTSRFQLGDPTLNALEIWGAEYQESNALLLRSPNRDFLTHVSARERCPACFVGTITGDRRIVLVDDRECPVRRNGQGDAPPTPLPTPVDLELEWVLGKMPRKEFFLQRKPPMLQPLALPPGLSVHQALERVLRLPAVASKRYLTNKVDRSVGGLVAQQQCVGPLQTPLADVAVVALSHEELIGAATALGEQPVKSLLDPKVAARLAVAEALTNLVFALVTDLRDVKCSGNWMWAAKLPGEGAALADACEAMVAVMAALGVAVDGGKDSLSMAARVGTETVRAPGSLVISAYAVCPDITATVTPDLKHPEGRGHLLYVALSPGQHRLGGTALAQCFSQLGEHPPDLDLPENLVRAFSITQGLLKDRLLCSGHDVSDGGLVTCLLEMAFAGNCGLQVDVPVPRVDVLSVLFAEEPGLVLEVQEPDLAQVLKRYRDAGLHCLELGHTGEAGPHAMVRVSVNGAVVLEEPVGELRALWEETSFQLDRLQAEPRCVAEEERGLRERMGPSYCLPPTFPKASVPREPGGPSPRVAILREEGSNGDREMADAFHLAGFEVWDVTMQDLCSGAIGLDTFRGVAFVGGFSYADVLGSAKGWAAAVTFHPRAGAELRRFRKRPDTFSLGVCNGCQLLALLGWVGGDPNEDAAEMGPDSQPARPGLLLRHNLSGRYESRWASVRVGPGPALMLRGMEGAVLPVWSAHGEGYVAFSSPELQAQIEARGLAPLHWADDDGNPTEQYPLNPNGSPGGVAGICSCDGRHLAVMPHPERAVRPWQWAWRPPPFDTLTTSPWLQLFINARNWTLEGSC
Chain of UniProt Q969N2 (Q969N2 whole entry, looked up): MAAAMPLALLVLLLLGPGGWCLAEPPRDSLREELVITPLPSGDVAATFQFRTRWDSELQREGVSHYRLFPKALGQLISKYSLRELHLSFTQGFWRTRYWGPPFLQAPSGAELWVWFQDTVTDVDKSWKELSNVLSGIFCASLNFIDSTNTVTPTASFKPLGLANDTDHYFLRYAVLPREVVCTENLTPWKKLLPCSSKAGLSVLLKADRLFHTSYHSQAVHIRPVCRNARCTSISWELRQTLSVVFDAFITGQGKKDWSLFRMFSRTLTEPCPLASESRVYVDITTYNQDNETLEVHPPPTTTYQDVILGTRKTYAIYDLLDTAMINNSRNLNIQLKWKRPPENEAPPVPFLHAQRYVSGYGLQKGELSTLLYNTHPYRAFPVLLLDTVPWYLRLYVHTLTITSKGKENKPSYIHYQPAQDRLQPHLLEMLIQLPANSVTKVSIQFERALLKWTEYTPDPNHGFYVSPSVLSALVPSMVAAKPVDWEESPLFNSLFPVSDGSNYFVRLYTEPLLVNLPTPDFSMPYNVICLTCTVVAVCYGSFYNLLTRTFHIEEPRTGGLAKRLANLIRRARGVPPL
Chain of UniProt O75340 (O75340 whole entry, looked up): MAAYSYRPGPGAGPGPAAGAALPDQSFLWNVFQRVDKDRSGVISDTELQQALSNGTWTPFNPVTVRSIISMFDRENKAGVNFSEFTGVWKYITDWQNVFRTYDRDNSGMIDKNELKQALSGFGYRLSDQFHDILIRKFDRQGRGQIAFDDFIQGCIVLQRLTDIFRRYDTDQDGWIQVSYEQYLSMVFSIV
Chain of UniProt Q8WUA2 (Q8WUA2 whole entry, looked up): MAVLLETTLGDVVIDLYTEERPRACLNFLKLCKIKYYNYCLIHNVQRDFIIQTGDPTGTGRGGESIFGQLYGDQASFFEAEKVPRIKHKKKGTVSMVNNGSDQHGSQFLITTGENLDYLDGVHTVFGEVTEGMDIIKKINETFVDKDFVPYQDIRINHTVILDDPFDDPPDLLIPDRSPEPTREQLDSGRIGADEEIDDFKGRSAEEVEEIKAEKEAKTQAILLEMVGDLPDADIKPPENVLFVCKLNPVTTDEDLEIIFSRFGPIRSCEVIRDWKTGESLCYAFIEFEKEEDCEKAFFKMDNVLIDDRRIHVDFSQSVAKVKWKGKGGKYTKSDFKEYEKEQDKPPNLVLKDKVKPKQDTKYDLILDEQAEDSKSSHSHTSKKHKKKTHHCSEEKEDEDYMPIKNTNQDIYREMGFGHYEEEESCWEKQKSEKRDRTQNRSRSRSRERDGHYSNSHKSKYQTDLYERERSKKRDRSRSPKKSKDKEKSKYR

| Target | log2 fold change [1] | log2 fold change [2] | log2 fold change [3] | log2 fold change [4] | log2 fold change (Nexturastat A) | log2 fold change (vemurafenib) | log2 fold change [5] | log2 fold change [6] | log2 fold change (givinostat) | log2 fold change (barasertib) | log2 fold change [7] | log2 fold change (volasertib) | log2 fold change [8] | log2 fold change (epoxomicin) | log2 fold change [9] | log2 fold change [10] | log2 fold change [11] | log2 fold change (rosiglitazone) | log2 fold change [12] | log2 fold change [13] |
| --- | --- | --- | --- | --- | --- | --- | --- | --- | --- | --- | --- | --- | --- | --- | --- | --- | --- | --- | --- | --- |
| PSMC5 (UniProt P62195) | 0.014 | 0.011 | -0.029 | -0.05 | 0.003 | -0.048 | -0.053 | 0.032 | -0.082 | -0.034 | 0.043 | 0.178 | -0.002 | -0.308 (active) | 0.024 | 0.039 | -0.029 | -0.014 | 0.015 | 0.066 |
| PPIL4 (UniProt Q8WUA2) | 0.006 | -0.02 | -0.06 | -0.007 | 0.145 | 0.001 | 0 | 0.04 | 0.045 | 0 | -0.024 | -0.253 (active) | 0.043 | 0.011 | -0.051 | 0.047 | 0.007 | -0.03 | 0.022 | -0.098 |
| PIGT (UniProt Q969N2) | -0.001 | -0.005 | 0.02 | -0.016 | 0.031 | -0.008 | 0.009 | 0.027 | -0.033 | 0.004 | 0.02 | -0.118 | 0.035 | -0.011 | 0.019 | -0.046 | 0.013 | 0.014 | 0.015 | 0.081 |
| PTGR2 (UniProt Q8N8N7) | -0.022 | -0.058 | 0.022 | -0.056 | -0.175 | -0.022 | -0.021 | 0.234 | 0.139 | 0 | 1.1 (active) | 1.27 (active) | 0.154 | -0.006 | 0.244 | -0.117 | 0.181 | -0.009 | 0.025 | -0.278 |
| PTPN23 (UniProt Q9H3S7) | -0.062 | -0.049 | -0.009 | 0.002 | -0.015 | 0.025 | 0.051 | 0.088 | 0.107 | 0.047 | -0.163 | -0.453 (active) | 0.019 | 0.013 | -0.024 | -0.006 | 0.073 | 0.017 | 0.016 | -0.106 |
| PDCD6 (UniProt O75340) | 0.013 | 0.039 | -0.001 | 0.032 | -0.032 | -0.025 | 0.023 | -0.089 | -0.017 | 0.004 | -0.157 | -0.283 (active) | -0.006 | 0.031 | -0.005 | -0.01 | 0.007 | 0.025 | -0.041 | -0.057 |
| PLBD1 (UniProt Q6P4A8) | 0.005 | -0.023 | 0.032 | -0.039 | 0.005 | 0.069 | -0.014 | 0.006 | -0.013 | 0.027 | -0.063 | -0.076 | -0.022 | -0.016 | -0.005 | -0.028 | 0.088 | -0.049 | -0.01 | -0.352 (active) |
| PFAS (UniProt O15067) | -0.056 | -0.119 | 0.172 | 0.002 | -0.081 | 0.032 | -0.003 | -0.039 | 0.05 | 0.061 | -0.04 | -0.124 | 0.113 | -0.016 | -0.218 | -0.069 | 0.031 | -0.003 | -0.241 | -0.001 |
| POGLUT1 (UniProt Q8NBL1) | -0.063 | -0.027 | -0.081 | -0.024 | -0.025 | -0.139 | -0.034 | 0.043 | 0.052 | -0.022 | 0.007 | -0.054 | 0.013 | 0.012 | -0.051 | 0.089 | -0.083 | -0.019 | 0.039 | 0.26 (active) |
| PITRM1 isoform 2 (UniProt Q5JRX3) | 0.21 | -0.064 | 0.047 | 0.073 | -0.152 | 0.002 | -0.002 | 0.018 | -0.047 | -0.03 | 0.048 | 0.489 (active) | 0.166 | -0.029 | 0.074 | -0.084 | 0.023 | 0.03 | -0.124 | -0.189 |
| PUM1 isoform 3 (UniProt Q14671) | -0.011 | 0.01 | 0.011 | 0.042 | 0.06 | 0.02 | 0.05 | 0.002 | -0.03 | 0.011 | -0.075 | -0.302 (active) | 0.036 | 0.023 | -0.007 | -0.018 | 0.015 | 0.033 | 0.044 | -0.123 |
| PCBP1 (UniProt Q15365) | 0.034 | -0.037 | 0.112 | 0.067 | -0.038 | 0.022 | 0.097 | -0.011 | 0.013 | 0.021 | -0.1 | -0.268 (active) | 0.04 | 0.025 | -0.065 | 0.025 | 0.039 | 0.035 | 0.009 | -0.129 |
